In PubChem BioAssay:
Where “and” joins values, the source holds several entries; their conditions need not be identical. Equal entries are not always repeated. For part of these data: Results with a measured potency or affinity are listed apart. Calls of active or inactive are those of the source. Unless noted, how the calls were made is not given here.

Tested on: not listed separately
Test: inhibition of 3D7 malaria parasite growth – strain 3D7 (AID 2306);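 further: 0% = DMSO wells and 100% = chloroquine plus artemisinin control wells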
Conditions: P. falciparum 3D7 erythrocytic growth, LDH absorbance, 72 h; at 2 µM; active compounds read high
For `COCCNCc1ccc(-c2ccc(CN(C(=O)NC3CCCCC3)C3CCN(Cc4ccccc4)CC3)cc2)cc1`, the growth inhibition was 94% (active).
In the case of `CC[C@H]1CN2CC[C@H]1C[C@H]2[C@H](O)c1cc(Cl)nc2ccc(OC)cc12`, the growth inhibition is reported as 101% (active).
For `CC(=O)Nc1ccc2[nH]cc(C3CCN(CC4CCN(C(=O)/C=C/c5ccc(Cl)c(Cl)c5)CC4)CC3)c2c1`, the growth inhibition was 96% (active).
For `COc1ccccc1CNCC(O)c1cc(C(F)(F)F)ccc1C(F)(F)F` (stereo not drawn), the growth inhibition was 101% (active).
For `CC(C)CNCc1ccc(-c2ccc(CN(C(=O)NC3CCCCC3)C3CCN(Cc4ccccc4)CC3)cc2)cc1`, the growth inhibition was 101% (active).
For `O=C(Nc1cc(C(F)(F)F)cc(C(F)(F)F)c1)N1CCC(CN2CCC(c3c[nH]c4ccccc34)CC2)CC1`, the growth inhibition was 100% (active).
With `COc1ccc(OC)c(CNCC(O)c2cc(C(F)(F)F)cc(C(F)(F)F)c2)c1` (stereo not drawn) the growth inhibition was 92% (active).
With `Cc1[nH]c2ccc(O)cc2c1C1CCN(CC2CCC(NC(=O)/C=C/c3ccc(Cl)c(Cl)c3)CC2)CC1` (stereo not drawn) the growth inhibition was 102% (active).
In the case of `CC[C@H]1CN2CC[C@H]1C[C@@H]2[C@@H](OC(=O)c1ccc(Cl)cc1)c1ccnc2ccc(OC)cc12`, the growth inhibition is reported as 89% (active).
In the case of `CC(=O)Nc1ccc(OCCN(CC(F)(F)F)c2ccc(C#N)cc2C(F)(F)F)cc1`, the growth inhibition is reported as 81% (active).
With `COc1ccc(CC(C)NCC(O)c2cccc(Cl)c2F)cc1` (stereo not drawn) the growth inhibition was 88% (active).
With `CN(c1cc(NC(=O)c2cccs2)ccn1)C1CCN(Cc2ccccc2)CC1` the growth inhibition was 92% (active).
For `Cc1[nH]c2cc(F)ccc2c1C1=CCN(CCCCC2(C)C(=O)Nc3ccccc32)CC1` (stereo not drawn), the growth inhibition was 93% (active).
In the case of `Cc1cc(C(=O)NC2CCN(CC3(c4ccc(Cl)cc4)CCC3)CC2)on1`, the growth inhibition is reported as 98% (active).
In the case of `O=C(c1cc(C(=O)NCc2ccc(Cl)cc2)c(=O)n(Cc2ccc(Cl)cc2)c1)c1cc(Cl)ccc1O`, the growth inhibition is reported as 80% (active).
In the case of `CCCc1c(C(=O)NC2CCC(CN3CCC(c4c[nH]c5ccccc45)CC3)CC2)cnn1-c1ccccc1` (stereo not drawn), the growth inhibition is reported as 92% (active).
For `Cc1cc2ccc(CNCCc3ccccc3Br)cc2nc1N`, the growth inhibition was 101% (active).
With `CSc1ccc(C[C@@H](C)NC[C@H](O)c2cccc(Cl)c2)cc1` the growth inhibition was 97% (active).
For `CC(=O)N(Cc1ccccc1-c1cccc(CNCCc2ccccc2)c1)C1CCN(Cc2ccccc2)CC1`, the growth inhibition was 89% (active).
For `CC(Cc1ccc(S(=O)(=O)N(C(C)C)C(C)C)cc1)NCC(O)c1cccc(C(F)(F)F)c1` (stereo not drawn), the growth inhibition was 96% (active).
For `O=C(/C=C/c1ccc(Cl)c(Cl)c1)N1CCC(CN2CCC(c3c[nH]c4ccc(NS(=O)(=O)c5cccs5)cc34)CC2)CC1`, the growth inhibition was 100% (active).
For `COc1ccc(CC(C)NCC(O)c2cccc(Cl)c2)cc1C` (stereo not drawn), the growth inhibition was 89% (active).
In the case of `CN1CC=C(c2c[nH]c3ccc(Oc4ccccc4)cc23)CC1`, the growth inhibition is reported as 98% (active).
For `CC(Cc1ccc(NC(=O)[C@@H](C)NCCc2cccc(Cl)c2)cc1)NCCc1cccc(Cl)c1` (stereo partly drawn), the growth inhibition was 99% (active).
For `Cc1csc(NC2=NCCN2)n1`, the growth inhibition was 99% (active).
For `O=C(C=Cc1cc([N+](=O)[O-])ccc1Cl)NC1CCC(CN2CCC(c3c[nH]c4ccccc34)CC2)CC1` (stereo not drawn), the growth inhibition was 102% (active).
With `CC(=O)C1(c2ccccc2)CCN(CCC2(c3ccc(Cl)c(Cl)c3)CN(C(=O)C3CCCC3)CCO2)CC1` (stereo not drawn) the growth inhibition was 88% (active).
For `S=C(NCCc1ccc(Cl)cc1)NC1CCC(CN2CCC(c3c[nH]c4ccccc34)CC2)CC1` (stereo not drawn), the growth inhibition was 100% (active) and 101% (active).
For `CC(Cc1ccc(SC(C)(C)C)cc1)NCC(O)c1cccc(Cl)c1` (stereo not drawn), the growth inhibition was 99% (active).
With `CS(=O)(=O)Nc1ccc2[nH]cc(C3CCN(CC4CCN(C(=O)/C=C/c5ccc(Cl)c(Cl)c5)CC4)CC3)c2c1` the growth inhibition was 101% (active).
With `C=C[C@@H]1CN2CC[C@H]1C[C@H]2[C@H](O)c1cc(-c2ccc(Cl)cc2)nc2ccc(OC)cc12` the growth inhibition was 99% (active).
For `OC(CNCc1ccccc1OC(F)F)c1cccc(C(F)(F)F)c1` (stereo not drawn), the growth inhibition was 97% (active).
In the case of `C#CCN1CCC2=C(C1)c1c(O)cc(C(C)CCCc3ccc(F)cc3)cc1OC2(C)C` (stereo not drawn), the growth inhibition is reported as 98% (active).
With `CC[C@H]1CN2CC[C@H]1C[C@H]2[C@H](O)c1cc(-c2ccc3ccccc3c2)nc2ccc(OC)cc12` the growth inhibition was 99% (active).
In the case of `COc1ccc2[nH]cc(C3=CCN(C[C@H]4C[C@@H]4C(=O)c4ccccc4)CC3)c2n1`, the growth inhibition is reported as 95% (active).
For `O=C1Nc2cccc3c2C1(CCCCCN1CC=C(c2c[nH]c4ccccc24)CC1)CCC3` (stereo not drawn), the growth inhibition was 94% (active).
For `COC(C(=O)OCCC1CCCN1C)(c1ccccc1)c1ccccc1` (stereo not drawn), the growth inhibition was 98% (active).
In the case of `CC(Cc1ccc(Oc2ccc(Cl)cc2)cc1)NCC(O)c1cccc(Cl)c1` (stereo not drawn), the growth inhibition is reported as 99% (active).
With `O=C(CCc1ccco1)NC1CCN(CC2(c3ccc(Cl)cc3)CCC2)CC1` the growth inhibition was 99% (active).

Target: Calcium-dependent protein kinase 1 (Plasmodium falciparum (isolate 3D7)) (UniProt P62344)
Sequence (P62344 whole entry, looked up): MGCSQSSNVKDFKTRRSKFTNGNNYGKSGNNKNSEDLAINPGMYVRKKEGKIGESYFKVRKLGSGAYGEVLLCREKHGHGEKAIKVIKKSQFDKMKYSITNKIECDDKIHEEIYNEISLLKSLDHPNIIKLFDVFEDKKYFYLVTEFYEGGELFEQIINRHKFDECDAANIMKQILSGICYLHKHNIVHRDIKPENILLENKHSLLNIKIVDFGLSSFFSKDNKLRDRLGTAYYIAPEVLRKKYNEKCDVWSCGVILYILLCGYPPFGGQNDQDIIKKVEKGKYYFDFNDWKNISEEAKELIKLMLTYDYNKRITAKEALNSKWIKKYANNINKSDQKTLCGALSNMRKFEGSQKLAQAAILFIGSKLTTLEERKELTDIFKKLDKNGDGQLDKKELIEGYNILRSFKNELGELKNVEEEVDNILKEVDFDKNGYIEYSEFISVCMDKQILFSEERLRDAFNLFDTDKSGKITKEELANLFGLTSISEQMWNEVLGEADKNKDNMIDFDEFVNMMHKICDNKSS
Test: PfCDPK1 kinase inhibitors, biochemical, TCAMS library (AID 1159585; cut-off not given, nearly all actives have IC50 up to about 0.98 µM;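 further: inhibitors leave more ATP so luminescence rises with inhibition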)
Conditions: recombinant PfCDPK1, Kinase-Glo ATP depletion luminescence
For `COCCNCc1ccc(-c2ccc(CN(C(=O)NC3CCCCC3)C3CCN(Cc4ccccc4)CC3)cc2)cc1`, the outcome was “inactive”.
In the case of `CC[C@H]1CN2CC[C@H]1C[C@H]2[C@H](O)c1cc(Cl)nc2ccc(OC)cc12`, the outcome is reported as “inactive”.
In the case of `CC(=O)Nc1ccc2[nH]cc(C3CCN(CC4CCN(C(=O)/C=C/c5ccc(Cl)c(Cl)c5)CC4)CC3)c2c1`, the outcome is reported as “inactive”.
With `COc1ccccc1CNCC(O)c1cc(C(F)(F)F)ccc1C(F)(F)F` (stereo not drawn) the outcome was “inactive”.
In the case of `CC(C)CNCc1ccc(-c2ccc(CN(C(=O)NC3CCCCC3)C3CCN(Cc4ccccc4)CC3)cc2)cc1`, the outcome is reported as “inactive”.
For `O=C(Nc1cc(C(F)(F)F)cc(C(F)(F)F)c1)N1CCC(CN2CCC(c3c[nH]c4ccccc34)CC2)CC1`, the outcome was “inactive”.
In the case of `COc1ccc(OC)c(CNCC(O)c2cc(C(F)(F)F)cc(C(F)(F)F)c2)c1` (stereo not drawn), the outcome is reported as “inactive”.
In the case of `Cc1[nH]c2ccc(O)cc2c1C1CCN(CC2CCC(NC(=O)/C=C/c3ccc(Cl)c(Cl)c3)CC2)CC1` (stereo not drawn), the outcome is reported as “inactive”.
In the case of `CC[C@H]1CN2CC[C@H]1C[C@@H]2[C@@H](OC(=O)c1ccc(Cl)cc1)c1ccnc2ccc(OC)cc12`, the outcome is reported as “inactive”.
In the case of `CC(=O)Nc1ccc(OCCN(CC(F)(F)F)c2ccc(C#N)cc2C(F)(F)F)cc1`, the outcome is reported as “inactive”.
For `COc1ccc(CC(C)NCC(O)c2cccc(Cl)c2F)cc1` (stereo not drawn), the outcome was “inactive”.
For `CN(c1cc(NC(=O)c2cccs2)ccn1)C1CCN(Cc2ccccc2)CC1`, the outcome was “inactive”.
With `Cc1[nH]c2cc(F)ccc2c1C1=CCN(CCCCC2(C)C(=O)Nc3ccccc32)CC1` (stereo not drawn) the outcome was “inactive”.
With `Cc1cc(C(=O)NC2CCN(CC3(c4ccc(Cl)cc4)CCC3)CC2)on1` the outcome was “inactive”.
With `O=C(c1cc(C(=O)NCc2ccc(Cl)cc2)c(=O)n(Cc2ccc(Cl)cc2)c1)c1cc(Cl)ccc1O` the outcome was “inactive”.
With `CCCc1c(C(=O)NC2CCC(CN3CCC(c4c[nH]c5ccccc45)CC3)CC2)cnn1-c1ccccc1` (stereo not drawn) the outcome was “inactive”.
With `Cc1cc2ccc(CNCCc3ccccc3Br)cc2nc1N` the outcome was “inactive”.
With `CSc1ccc(C[C@@H](C)NC[C@H](O)c2cccc(Cl)c2)cc1` the outcome was “inactive”.
For `CC(=O)N(Cc1ccccc1-c1cccc(CNCCc2ccccc2)c1)C1CCN(Cc2ccccc2)CC1`, the outcome was “inactive”.
For `CC(Cc1ccc(S(=O)(=O)N(C(C)C)C(C)C)cc1)NCC(O)c1cccc(C(F)(F)F)c1` (stereo not drawn), the outcome was “inactive”.
For `O=C(/C=C/c1ccc(Cl)c(Cl)c1)N1CCC(CN2CCC(c3c[nH]c4ccc(NS(=O)(=O)c5cccs5)cc34)CC2)CC1`, the outcome was “inactive”.
For `COc1ccc(CC(C)NCC(O)c2cccc(Cl)c2)cc1C` (stereo not drawn), the outcome was “inactive”.
With `CN1CC=C(c2c[nH]c3ccc(Oc4ccccc4)cc23)CC1` the outcome was “inactive”.
For `CC(Cc1ccc(NC(=O)[C@@H](C)NCCc2cccc(Cl)c2)cc1)NCCc1cccc(Cl)c1` (stereo partly drawn), the outcome was “inactive”.
In the case of `Cc1csc(NC2=NCCN2)n1`, the outcome is reported as “inactive”.
In the case of `O=C(C=Cc1cc([N+](=O)[O-])ccc1Cl)NC1CCC(CN2CCC(c3c[nH]c4ccccc34)CC2)CC1` (stereo not drawn), the outcome is reported as “inactive”.
For `CC(=O)C1(c2ccccc2)CCN(CCC2(c3ccc(Cl)c(Cl)c3)CN(C(=O)C3CCCC3)CCO2)CC1` (stereo not drawn), the outcome was “inactive”.
For `S=C(NCCc1ccc(Cl)cc1)NC1CCC(CN2CCC(c3c[nH]c4ccccc34)CC2)CC1` (stereo not drawn), the outcome was “inactive”.
With `CC(Cc1ccc(SC(C)(C)C)cc1)NCC(O)c1cccc(Cl)c1` (stereo not drawn) the outcome was “inactive”.
For `CS(=O)(=O)Nc1ccc2[nH]cc(C3CCN(CC4CCN(C(=O)/C=C/c5ccc(Cl)c(Cl)c5)CC4)CC3)c2c1`, the outcome was “inactive”.
In the case of `C=C[C@@H]1CN2CC[C@H]1C[C@H]2[C@H](O)c1cc(-c2ccc(Cl)cc2)nc2ccc(OC)cc12`, the outcome is reported as “inactive”.
In the case of `OC(CNCc1ccccc1OC(F)F)c1cccc(C(F)(F)F)c1` (stereo not drawn), the outcome is reported as “inactive”.
In the case of `C#CCN1CCC2=C(C1)c1c(O)cc(C(C)CCCc3ccc(F)cc3)cc1OC2(C)C` (stereo not drawn), the outcome is reported as “inactive”.
For `CC[C@H]1CN2CC[C@H]1C[C@H]2[C@H](O)c1cc(-c2ccc3ccccc3c2)nc2ccc(OC)cc12`, the outcome was “inactive”.
With `COc1ccc2[nH]cc(C3=CCN(C[C@H]4C[C@@H]4C(=O)c4ccccc4)CC3)c2n1` the outcome was “inactive”.
In the case of `O=C1Nc2cccc3c2C1(CCCCCN1CC=C(c2c[nH]c4ccccc24)CC1)CCC3` (stereo not drawn), the outcome is reported as “inactive”.
In the case of `COC(C(=O)OCCC1CCCN1C)(c1ccccc1)c1ccccc1` (stereo not drawn), the outcome is reported as “inactive”.
For `CC(Cc1ccc(Oc2ccc(Cl)cc2)cc1)NCC(O)c1cccc(Cl)c1` (stereo not drawn), the outcome was “inactive”.
For `O=C(CCc1ccco1)NC1CCN(CC2(c3ccc(Cl)cc3)CCC2)CC1`, the outcome was “inactive”.
